Structures are written as SMILES. In all, about 94,000 compounds went through this assay and about 2,100 (2.2%) were called active. Shown is part of a subset that was picked to be rich in actives. Unmarked numbers belong to inactive results. No stated cut-off is given here; in the data, active means activity change below about -80%; inconclusive means no clear call, values can overlap the other calls; inactive means above that.

The test in a line: P. falciparum Dd2 growth inhibitors, primary screen, SYBR Green fluorescence, single dose replicates (AID 1159554). Conditions: 72 h, at 10 µM, active compounds read low.
Regarding `C[C@H](CO)N1C[C@H](C)[C@@H](CN(C)Cc2ccc3c(c2)OCO3)OCCCC[C@H](C)Oc2ccc(NC(=O)Nc3ccc(C(F)(F)F)cc3)cc2C1=O`, the activity change was -41.8%.
As to `C[C@H](CO)N1C[C@H](C)[C@@H](CN(C)Cc2ccc(C(=O)Nc3ccccc3N)cc2)Oc2c(NC(=O)C3CC3)cccc2C1=O`, the activity change is -57.7%.
`CCC(=O)Nc1ccc2c(c1)C(=O)N(C)C[C@H](OC)[C@H](C)CN(Cc1ccccc1F)[C@H](C)CO2`: the activity change was -27.5%.
Consider `CCCNC(=O)C[C@H]1CC[C@@H]2[C@H](COc3ccc(NC(=O)c4ccc(OC)cc4)cc3C(=O)N2C)O1`, for which the activity change is -22.5%.
As for `CO[C@H]1CN(C)C(=O)c2ccc(NC(=O)C3CC3)cc2OC[C@H](C)N(C(=O)CN2CCOCC2)C[C@@H]1C`, the activity change was 26.1%.
Turning to `Cc1ccc(S(=O)(=O)N[C@@H]2CC[C@@H](CC(=O)O)O[C@@H]2CO)cc1`, the activity change is 10.2%.
With `CCC(=O)N1C[C@H](C)[C@H](OC)CN(C)C(=O)c2ccc(NC(=O)Nc3cccc(F)c3)cc2OC[C@@H]1C`, the activity change was -41.8%.
In the case of `O=C1CN(S(=O)(=O)Cc2ccccc2)C[C@@H]2[C@@H](c3ccc(C#Cc4ccccc4)cc3)[C@@H](CO)N12`, the activity change was -68.4%.
For `Cc1noc(C)c1S(=O)(=O)Nc1ccc2c(c1)C(=O)N([C@@H](C)CO)C[C@H](C)[C@H](CN(C)Cc1ccc(C(=O)Nc3ccccc3N)cc1)O2` the value was -52.6%.
As for `CCC(=O)N1CC2(C1)CN(Cc1ccccc1Cl)[C@@H](CO)c1[nH]c3cc(OC)ccc3c12`, the activity change was -91.3% (active).
With `Cc1ccc(S(=O)(=O)N(C)C[C@@H]2OCCCC[C@@H](C)Oc3ccc(NC(=O)Nc4ccc(C(F)(F)F)cc4)cc3C(=O)N([C@@H](C)CO)C[C@@H]2C)cc1` the figure was -86.1% (active); with `C[C@H]1CN([C@@H](C)CO)C(=O)c2cc(-c3ccncc3)cnc2O[C@@H]1CN(C)C(=O)C1CCCCC1`, -1.12%.
As to `C[C@@H]1CN([C@@H](C)CO)C(=O)c2cccc(NC(=O)CCCCCC(=O)Nc3ccccc3N)c2O[C@H]1CN(C)C(=O)Nc1ccccc1`, the activity change is -53.7%.
Regarding `COc1ccc2c3c([nH]c2c1)[C@@H](CO)N(C(=O)c1ccccc1)CC31CCN(Cc2cccnc2)CC1`, the activity change is -47.6%.
Turning to `COc1ccc(S(=O)(=O)Nc2ccc3c(c2)CC(=O)N([C@@H](C)CO)C[C@H](C)[C@@H](CN(C)Cc2ccc(C(=O)O)cc2)O3)cc1`, the activity change was 22.3%.
As to `C[C@@H]1CN([C@@H](C)CO)S(=O)(=O)c2ccc(C#Cc3ccc(F)cc3)cc2O[C@H]1CN(C)S(C)(=O)=O`, the activity change was -67.9%.
With `C[C@H]1CCCCO[C@@H](CN(C)Cc2ccc(C(F)(F)F)cc2)[C@@H](C)CN([C@@H](C)CO)C(=O)c2cc(NC(=O)Nc3ccccc3)ccc2O1`, the activity change was -74.7%.
